Results reported in ChEMBL document CHEMBL3433997, “St. Jude Leishmania screening dataset” (2016).

Tests used:
Format in all cases: functional
[1] = molecular target: Solute carrier family 2, facilitated glucose transporter member 1 (Homo sapiens) (UniProt P11166); assay: ST_JUDE_LEISH: Cytotoxicity at 2uM final concentration against transgenic Leishmania Mexicana promastigotes LmGLUT1 that are glucose transport deficient and complemented with the human glucose transporter GLUT1. Activity is measured by DNA content using SYBR green in vitro
[2] = molecular target: Hexose transporter 1 (Plasmodium falciparum) (UniProt O97467); assay: ST_JUDE_LEISH: Cytotoxicity at 2uM final concentration against transgenic Leishmania Mexicana promastigotes LmPfHT that are glucose transport deficient and complemented with the Plasmodium falciparum hexose transporter. Activity is measured by DNA content using SYBR green in vitro
[3] = molecular target: Glucose transporter (Leishmania mexicana) (UniProt O61059); assay: ST_JUDE_LEISH: Cytotoxicity at 2uM final concentration against transgenic Leishmania Mexicana promastigotes LmGT2 that are glucose transport deficient and complemented with the L. Mexicana glucose transporter 2. Activity is measured by DNA content using SYBR green in vitro

Sequence of Solute carrier family 2, facilitated glucose transporter member 1 (Homo sapiens) (P11166 whole entry): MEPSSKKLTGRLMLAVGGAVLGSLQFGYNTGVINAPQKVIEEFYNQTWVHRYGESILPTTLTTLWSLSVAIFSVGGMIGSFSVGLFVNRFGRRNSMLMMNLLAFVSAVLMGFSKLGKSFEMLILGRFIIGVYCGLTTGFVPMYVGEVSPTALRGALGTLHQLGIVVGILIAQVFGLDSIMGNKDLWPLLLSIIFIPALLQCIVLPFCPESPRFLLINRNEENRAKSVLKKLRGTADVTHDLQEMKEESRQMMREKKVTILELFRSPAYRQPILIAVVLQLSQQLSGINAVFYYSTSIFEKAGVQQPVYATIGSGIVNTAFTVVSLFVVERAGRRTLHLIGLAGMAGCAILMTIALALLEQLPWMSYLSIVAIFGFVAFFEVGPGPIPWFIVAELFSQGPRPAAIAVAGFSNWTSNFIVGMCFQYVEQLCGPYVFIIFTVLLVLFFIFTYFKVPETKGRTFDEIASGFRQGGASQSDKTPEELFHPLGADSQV

Compound | inhibition [1] | inhibition [2] | inhibition [3]
Cn1cnc2c(Nc3ccncc3)nc(-c3ccc4ccccc4c3)nc21 | -0.3% | 0.97% | -0.56%
N=c1n(CCN2CCCCC2)c2ccccc2n1CC(O)c1cccc(Br)c1 (configuration not stated) | 3.65% | 4.03% | 3.65%
CCc1cc(Br)c2c(c1)C(NCCCNc1cc(=O)c3ccccc3[nH]1)CCN2 (configuration not stated) | 3.82% | 2.76% | 5.63%
O=C(/C=C/c1ccc(-c2nc3cc(F)c(F)cc3[nH]2)cc1)NCc1ccc(Cl)c(Cl)c1 | 4.53% | 4.32% | 1.96%
Nc1nccc2ccc(-c3cccc4ncccc34)cc12 | 1.74% | 0.04% | 1.15%
Fc1ccc(-c2cncc(Nc3ccncc3)n2)cc1 | 6.02% | 7.91% | 8.39%
Cc1sc2ncnc(Sc3nnc(N)s3)c2c1C | 2.03% | 3.89% | 1.09%
Oc1ccc(Nc2nc(NCc3ccco3)c3ccccc3n2)cc1 | 25.1% | 20.8% | 10.9%
CS(=O)(=O)CCNCc1nc(-c2ccc3c(Nc4ccc(F)c(O)c4)ccnc3c2)cs1 | 0.96% | 0.78% | 0.48%
CCN(CC)CCN(Cc1ccc(-c2ccc(C(F)(F)F)cc2)cc1)C(=O)c1ccc(-c2ccc(C#N)cc2)cc1 | 2.48% | 0.49% | 2.37%
CCCCCN1CCC(NS(=O)(=O)c2ccc(C(=O)Nc3cccc(C(F)(F)F)c3)cc2)C1 (configuration not stated) | 8.42% | 2.22% | 2.26%
Cc1cc(C(=O)NC2CCN(Cc3ccccc3)CC2)ccc1-c1nc2cc(Cl)c(Cl)cc2[nH]1 | 3.63% | -0.19% | 3.05%
O=C(Nc1ccc([N+](=O)[O-])cc1Br)c1cc2ccccc2nc1Cl | 8.95% | 8.73% | 7.12%
COc1ccc(C=NN=c2cc(C)[nH]c3ccccc23)c(OC)c1 | 54.4% | 66% | 55.3%
O=C(NCCc1ccccc1)N(Cc1cccc(-c2ccc(CNCCc3ccccc3)cc2)c1)C1CCN(Cc2ccccc2)CC1 | 0.95% | -0.75% | 0.12%
CN(C)C(S)=NN=Cc1cccc(O)c1O | 6.64% | 6.87% | 4.78%
CN(CCc1ccccn1)Cc1ccc(-c2ccc(-c3nc4ccccc4[nH]3)s2)cc1 | -0.34% | -1.13% | -2.7%

Compound | inhibition [1] | inhibition [2] | inhibition [3]
CCCc1ccc(-c2csc(NC(=O)c3ccc([N+](=O)[O-])o3)n2)cc1 | 78.4% | 77.8% | 37.8%
COC(=O)c1ccc2nc(-c3ccc(/C=C/C(=O)NCc4ccc(Cl)c(Cl)c4)cc3)[nH]c2c1 | 3.11% | 0.43% | 4.71%
Cc1cccc(C)c1OC(=O)C(C)C(O)C1(Sc2ccccc2)CCN(C)CC1 (configuration not stated) | 5.2% | 3.78% | 3.85%
COc1ccc(CN2CCCN(Cc3cccc(NC(=O)c4ccc5ccccc5c4)c3)CC2)cc1 | 1.59% | 1.71% | 6.07%
CCN(CC)/C(=N\C(=N)NCCCCCCNC(=N)/N=C(\Nc1ccc(Cl)cc1)N(CC)CC)Nc1ccc(Cl)cc1 | 0.25% | -0.21% | -0.92%
CS(=O)(=O)c1ccc(CCNCc2ccc(-c3ccc(CNC4Cc5ccccc5C4)cc3)nc2)cc1 | -0.55% | -0.45% | 2.3%
Nc1nccc2ccc(-c3cccc(OCc4ccccc4)c3)cc12 | 1.85% | 2.5% | -2.03%
Cc1cccc2nc(-c3ccc(-c4ccc(CN5CCN(c6ccncc6)CC5)cc4)s3)[nH]c12 | 2.98% | 2.29% | 1.09%
FC(F)(F)c1ccc2[nH]c(-c3ccc(-c4cccc(CNCc5ccccc5)c4)cc3)nc2c1 | 7.1% | 4.87% | 7.33%
Cc1cccc2nc(-c3cccc(-c4ccc(NC(=O)c5ccoc5)cc4)c3)[nH]c12 | -0.27% | 2.14% | -1.09%
CCOC(=O)N(C)/N=C/[C@H](CCc1ccccc1)NC(=O)[C@H](CC(C)C)NC(=O)c1cc2cccc(OC)c2o1 | 5.68% | 3.47% | 5.24%
O=S(=O)(Nc1ccc(CCN2CCC(N3CCCCC3)CC2)cc1)c1cccc(C(F)(F)F)c1 | 6.42% | 7.5% | 5.56%
Cn1nc(C(=O)N2CCC(c3[nH]ncc3Cc3ccccc3)CC2)c2ccccc2c1=O | 0.16% | 2.06% | 2.12%
O=C(Nc1ccc(-c2ccccc2)cc1)Nc1cccc(Cn2nc(Cl)c(N3CCNCC3)cc2=O)c1 | 0.77% | 2.24% | 4.62%
Nc1ncc(-c2cc3ccccc3o2)c(N)n1 | 3.02% | 2.51% | -0.11%
Oc1ccc(CCNc2nc(NCCOc3ccccc3-c3ccccc3)nc(N3CCNCC3)n2)cc1 | 1.26% | 0.85% | 1.75%
COc1ccc2nccc([C@@H](O)CN3CCC(NC(=O)CCC(=O)c4cc(C(C)(C)C)ccc4OC)CC3)c2c1 | 5.04% | 4.7% | 1.95%
